# From the OligoGym collection
# Biological target: CTHRC1
# Experiment: pooled miR-30 sensor sort-seq; sequence = guide strand
# Conditions: shRNA
# Further: reference of the scale not given here.
row,Sequence,sensor-assay potency score (higher = more potent)
1,ATAAATTATAGCTTCAATGGGA,0.0197
2,TTAGAGCACTATTTGAACGCAT,-0.079
3,TAGCAACATCCACTAATCCAGC,-1.03
4,TCTTTGTAAATGTACACTCCGC,-0.893
5,TAATTCAATGAACTCCATGAAC,-1.24
6,TAAATTATAGCTTCAATGGGAA,-0.0923
7,TAGAGCACTATTTGAACGCATC,-1.21
8,TTGAATGTGAAATACCAACGCT,-0.453
9,TTTGTAAATGTACACTCCGCAA,-1.33
10,ATGAACTCCATGAACACTGCTT,0.166

# Biological target: CTLA4
# Experiment: as above
# Conditions: shRNA
row,Sequence,sensor-assay potency score (higher = more potent)
1,TAGCAATTACATAAATCTGGGT,-0.226
2,TCATCTAGGAAGGTCAACTCAT,-0.426
3,TACATGAGCTCCACCTTGCAGA,-0.733
4,TTCTTTAGCATTTTGCTCAAAG,-0.747
5,TTTTCTTTAGCATTTTGCTCAA,-0.539
6,TTTGCTCAAAGAAACAGCTGTG,0.483
7,TTGCTTTTCACATTCTGGCTCT,0.296
8,TTGCAGATGTAGAGTCCCGTGT,-0.673
9,TACTCACACACAAAGCTGGCGA,0.197
10,TTTCTTTAGCATTTTGCTCAAA,-0.998
11,TTACATAAATCTGGGTTCCGTT,-0.355
12,TTCACTTGATTTCCACTGGAGG,-0.709
13,TTGGATAGTGAGGTTCACTTGA,0.333
14,TTTAGCAATTACATAAATCTGG,0.216
